TTR transcr act: increases transthyretin transcription. AID 1117267. SH-SY5Y TTR promoter Gaussia luciferase, luminescence; 100% = recombinant luciferase protein wells. activation, % at 16.7 µM. 92,000 tested, 1.3% active;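 active = activation above the mean of all tested compounds plus 3 SD, cut at about 9.5% in these data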;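 also: cells exposed to compounds for one day before reading; 0% = median of all test compound wells on the plate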
HuH7 TTR inh: decreases TTR transcription in HuH7 cells in activator counter-screen. inhibition, % at 16.7 µM. 1,100 tested, 4% active. shares compounds with TTR transcr act. HuH7 TTR promoter-Gaussia luciferase reporter, luminescence;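 active = average inhibition above the solvent-only control wells' mean plus 3 SD, cut at about 15% in these data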;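 also: 0% = cells with DMSO only and 100% = cells with inhibitor control FD; inhibitors lower well luminescence so higher value means more inhibition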
TTR act confirm: confirmation of human transthyretin transcription activators; activation, % at 16.7 µM; SHSY5Y TTR promoter Gaussia luciferase, luminescence; 100% = purified Lucia enzyme wells, no cells; AID 1117280; 1,100 tested, under 10 active; shares compounds with TTR transcr act;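 active = mean activation above a set limit taken from the earlier primary screen, cut at about 11% in these data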;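 also: 0% = DMSO-treated cells and 100% = recombinant Lucia luciferase without cells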
An asterisk follows results filed as active; ! = not confirmed by another sample. Many of the other results were omitted from the sample, so hits are more common in it than they were.

SMILES	TTR transcr act	others
C/C(=N/NS(=O)(=O)c1ccc(Cl)cc1)c1ccncc1	4
CC(C)(O)C(O)COc1c2ccoc2cc2oc(=O)ccc12 (centres undefined)	3
c1ccc2c(CSc3ncnc4nc[nH]c34)cccc2c1	1
COc1ccc(CC(=O)c2ccc(OC)c(OC)c2)cc1	1
Cc1ccc(S(=O)(=O)n2c3ccc(Cl)cc3c3nc(C)sc32)cc1	18*	HuH7 TTR inh=-13;TTR act confirm=0
COc1ccc(C(=O)NCCNc2ccc([N+](=O)[O-])cc2)cc1	3
Cc1ccc(C)c(Cn2nc(-c3cc(C)ccc3C)ccc2=O)c1	1
Cc1cccc(Cn2c(=O)c3c(nc4n3CCN4Cc3ccco3)n(C)c2=O)c1	0
CC(C)CN1C(=O)N2CCc3ccccc3C2CS1(=O)=O (centres undefined)	-1
Cc1cc(-c2nnn(CCCOC(C)(C)C)c2C)ccc1-c1cn(CCCOC(C)(C)C)nn1	-1
CC(C)c1ccc2[nH]c(O)c(N=NC(=S)NCCc3ccccc3)c2c1	12*	HuH7 TTR inh=-8;TTR act confirm=0
COc1ccccc1CNC(=O)c1ccc2c(=O)n(CC3CCCO3)c(=S)[nH]c2c1 (centres undefined)	1
COc1ccc(OC)c(NC(=O)CSc2nc(=O)n(CCN3CCOCC3)c3c2CCCC3)c1	1
S=c1[nH]nc(CSc2nc3ccccc3s2)o1	14*	HuH7 TTR inh=-10;TTR act confirm=-1
Cc1cccc(Cn2cc(COC(=O)Nc3ccc(F)cc3)nn2)c1	-1
COc1ccc(N2C(=O)C3C4C=CC(C4)C3C2=O)nn1 (centres undefined)	1
Cc1ccc(S(=O)(=O)N2[C@@H](c3ccc(F)cc3)C(C(=O)O)=CC[C@H]2c2cccc(Cl)c2)cc1	1
CCOC(=O)[C@H]1[C@H]2COc3ccccc3[C@@H]2N2C(=O)c3cc(Cl)ccc3NC(=O)[C@@]12C	3
CCOC(=O)c1c(C)n(C)c2ccc(OCC(O)CN3CCCCCC3)cc12 (centres undefined)	-1
CN1CCN(c2ccc([N+](=O)[O-])cc2C(=O)c2ccccc2)CC1	-2
O=C(N/N=C/C=C/c1ccccc1)c1n[nH]c2c1CCC2	11*	HuH7 TTR inh=14;TTR act confirm=-1
CCOC(=O)N1CCC(NC(=O)c2ccc3c(c2)N=C(C)c2c(C)ccc(C)c2S3)CC1	-2
COc1ccc(C(=O)N/N=C/c2ccc(OC(=O)c3cccc4ccccc34)c([N+](=O)[O-])c2)cc1	-3
CCCc1cc(=O)[nH]c(SCC(=O)Nc2ccc3ccccc3c2)n1	1
COc1ccc(-c2ccc3oc(-c4ccc(OC)cc4)c(C#CC4(O)CCCCC4)c3c2)cc1	-6
SMILES	TTR transcr act	others
O=C(OCc1cn(Cc2cccc(F)c2)nn1)N1CCOCC1	5
COC(=O)c1ccc(CN2CC3CC(c4ccccc4)N4CCCC34C2=O)cc1 (centres undefined)	1
Cc1cccc(OCCC(=O)Nc2nnc(C)s2)c1	17*	HuH7 TTR inh=-16;TTR act confirm=1
COc1ccc(CCNC(=O)COC(=O)Cc2c[nH]c3ccccc23)cc1OC	5
Cc1ccc(C(C)C)c(OCC(=O)OCC(=O)c2c(N)n(C)c(=O)n(C)c2=O)c1	-1
Fc1cc(F)cc(NC(=S)Nc2ccccc2N2CCOCC2)c1	12*	HuH7 TTR inh=-3;TTR act confirm=-1
Cc1oc(-c2ccccc2)nc1CSc1nc2c(c(=O)[nH]1)CCC2	14*	HuH7 TTR inh=-32;TTR act confirm=0
O=C(O)c1ccc(-c2nc3scc(-c4ccccc4)c3c(=O)[nH]2)cc1	5
CCOC(=O)CSc1nc(C)[nH]c1[N+](=O)[O-]	10*	HuH7 TTR inh=-6;TTR act confirm=-1
O=C1c2ccccc2C(=O)N1CCc1nc(-c2ccccn2)no1	0
c1cc2c(cc1C1=Nn3c(nnc3C3CCCCC3)SC1)OCO2	9.9*	HuH7 TTR inh=30*;TTR act confirm=-1
O=C(NCc1ccccc1)C1C(c2ccccc2)=Nc2ccccc2N1C(=O)c1cccnc1 (centres undefined)	0
CC(=O)c1sc(-c2ccccc2)cc1NS(=O)(=O)c1ccccc1	1
CCN(Cc1cccs1)c1ncnc2ccc(-c3ccc4c(c3)OCO4)cc12	-1
CCOC(=O)C1CCCN(C(=O)c2[nH]c3ccc(OC)cc3c2C)C1 (centres undefined)	-3
CCN1CCN(c2nc(Nc3ccccc3)nc(N)c2[N+](=O)[O-])CC1	-1
C/C(=N\NC(=O)Cc1cccn1C)c1ccc2ccccc2c1	11*	HuH7 TTR inh=-20;TTR act confirm=0
c1coc(CSc2ncnc3c2oc2ccccc23)c1	1
COc1ccc(NC(=O)CCN2C(=O)NC3(CCCC3)C2=O)cc1Cl	2
Cc1cc(C(=O)COC(=O)c2cccc(NS(C)(=O)=O)c2)c(C)n1CC1CCCO1 (centres undefined)	1

Source: PubChem
